In PMC7862700, “An all-to-all approach to the identification of sequence-specific readers for epigenetic DNA modifications on cytosine”:

What was measured:
Experiment in all cases: DAPPL (digital affinity profiling via proximity ligation, sequencing); 10 mM Tris-HCl pH 7.5, 50 mM NaCl, 1 mM DTT, 4% glycerol, room temperature, 30 min; GST-TFs on glutathione beads, 16-mer random dsDNA library, 0.1% formaldehyde crosslink after washing; high values mean tight binding
FEV = molecular target: T1, FEV (Homo sapiens, UniProt Q99581 1-238); conditions: protein: recombinant; tags: N-terminal GST; dsDNA, one strand shown
T1 sequence: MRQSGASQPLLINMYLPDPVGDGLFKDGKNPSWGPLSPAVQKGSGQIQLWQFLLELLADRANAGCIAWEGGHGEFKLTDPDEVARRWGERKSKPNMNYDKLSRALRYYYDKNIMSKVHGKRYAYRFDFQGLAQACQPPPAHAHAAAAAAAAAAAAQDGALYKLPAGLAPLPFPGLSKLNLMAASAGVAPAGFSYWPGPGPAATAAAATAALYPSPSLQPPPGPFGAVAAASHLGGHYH
How it was run: (§1)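 In yeast, human transcription factors were expressed with a GST fusion, then pulled down on glutathione beads and given DNA barcodes. Pooled with a tag-only sample, they were exposed to 200 nmole of a 16-mer random double-stranded DNA library (Tris/NaCl/DTT/glycerol buffer, room temperature, 30 min), washed, crosslinked with 0.1% formaldehyde, proximity-ligated using BsaI/T4 ligase for 1 h at 37 °C, PCR-amplified and read on an Illumina NextSeq500. Each hexamer's frequency of reads for a factor, divided by the matching frequency for the tag-only sample, gives the binding signal.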

ETV5 = ETV5 (Homo sapiens, UniProt P41161 1-510); conditions: protein: recombinant; tags: N-terminal GST; dsDNA, one strand shown
ETV5, sequence (P41161 whole entry): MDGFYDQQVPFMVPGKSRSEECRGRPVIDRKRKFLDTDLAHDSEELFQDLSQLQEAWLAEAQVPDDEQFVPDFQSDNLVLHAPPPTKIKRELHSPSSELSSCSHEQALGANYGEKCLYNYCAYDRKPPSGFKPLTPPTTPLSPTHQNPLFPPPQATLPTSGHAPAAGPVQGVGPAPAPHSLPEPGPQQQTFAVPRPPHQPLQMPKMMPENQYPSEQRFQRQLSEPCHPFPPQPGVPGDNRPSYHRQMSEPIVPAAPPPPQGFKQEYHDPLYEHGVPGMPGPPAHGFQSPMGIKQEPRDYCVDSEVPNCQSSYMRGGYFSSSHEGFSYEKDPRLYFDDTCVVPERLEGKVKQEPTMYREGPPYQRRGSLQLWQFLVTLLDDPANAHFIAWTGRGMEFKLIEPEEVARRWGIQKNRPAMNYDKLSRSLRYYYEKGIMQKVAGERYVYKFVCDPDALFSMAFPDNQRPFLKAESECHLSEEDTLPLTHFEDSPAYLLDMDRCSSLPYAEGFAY
How it was run: as §1

HSF1 = HSF1 (Homo sapiens, UniProt Q00613 1-529); conditions: protein: recombinant; tags: N-terminal GST; chain copies: 3; dsDNA, one strand shown
HSF1, sequence (Q00613 whole entry): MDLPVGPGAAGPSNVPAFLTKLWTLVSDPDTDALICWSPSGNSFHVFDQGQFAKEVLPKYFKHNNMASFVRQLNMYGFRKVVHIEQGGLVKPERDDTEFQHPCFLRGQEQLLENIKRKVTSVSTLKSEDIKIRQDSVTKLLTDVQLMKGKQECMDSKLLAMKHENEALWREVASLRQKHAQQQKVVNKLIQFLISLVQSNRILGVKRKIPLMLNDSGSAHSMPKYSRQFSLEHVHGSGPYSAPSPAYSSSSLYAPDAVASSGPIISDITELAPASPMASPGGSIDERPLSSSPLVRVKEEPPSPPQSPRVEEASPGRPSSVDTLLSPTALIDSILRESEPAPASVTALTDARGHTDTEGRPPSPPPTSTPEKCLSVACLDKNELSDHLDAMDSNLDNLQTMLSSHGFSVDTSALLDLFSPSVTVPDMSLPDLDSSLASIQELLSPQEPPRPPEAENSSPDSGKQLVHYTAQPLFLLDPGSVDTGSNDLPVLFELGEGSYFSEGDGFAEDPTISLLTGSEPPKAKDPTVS
How it was run: as §1

SPIC = molecular target: T2, SPIC (Homo sapiens, UniProt Q8N5J4 1-248); conditions: protein: recombinant; tags: N-terminal GST; dsDNA, one strand shown
T2 sequence: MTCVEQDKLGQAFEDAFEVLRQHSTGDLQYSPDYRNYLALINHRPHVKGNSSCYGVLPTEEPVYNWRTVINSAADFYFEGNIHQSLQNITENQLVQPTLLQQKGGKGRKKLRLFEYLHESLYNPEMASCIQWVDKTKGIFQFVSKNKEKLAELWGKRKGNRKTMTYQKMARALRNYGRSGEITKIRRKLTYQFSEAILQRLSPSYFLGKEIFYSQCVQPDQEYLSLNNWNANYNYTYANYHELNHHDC
How it was run: as §1

ELF4 = ELF4 (Homo sapiens, UniProt Q99607 1-663); conditions: protein: recombinant; tags: N-terminal GST; dsDNA, one strand shown
ELF4, sequence (Q99607 whole entry): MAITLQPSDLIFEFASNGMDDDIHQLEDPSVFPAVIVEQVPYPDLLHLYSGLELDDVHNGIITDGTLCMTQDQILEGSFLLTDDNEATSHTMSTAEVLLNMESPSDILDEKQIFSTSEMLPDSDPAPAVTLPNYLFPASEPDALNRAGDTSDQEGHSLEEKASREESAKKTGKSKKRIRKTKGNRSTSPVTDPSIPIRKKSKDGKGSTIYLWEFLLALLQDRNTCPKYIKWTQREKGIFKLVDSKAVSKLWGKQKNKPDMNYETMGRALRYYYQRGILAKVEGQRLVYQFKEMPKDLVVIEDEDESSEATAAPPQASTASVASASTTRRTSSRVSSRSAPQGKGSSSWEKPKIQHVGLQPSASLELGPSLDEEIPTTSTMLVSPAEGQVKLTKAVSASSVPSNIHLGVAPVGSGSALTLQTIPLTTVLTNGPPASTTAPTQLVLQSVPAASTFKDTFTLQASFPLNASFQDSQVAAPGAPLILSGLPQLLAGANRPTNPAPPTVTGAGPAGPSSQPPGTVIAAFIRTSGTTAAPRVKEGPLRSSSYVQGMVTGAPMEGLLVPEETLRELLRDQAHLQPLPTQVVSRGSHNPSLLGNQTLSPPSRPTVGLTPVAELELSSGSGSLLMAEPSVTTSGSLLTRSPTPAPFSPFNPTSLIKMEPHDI
How it was run: as §1

ELK4 = molecular target: T3, ELK4 (Homo sapiens, UniProt P28324-2 1-405); conditions: protein: recombinant; tags: N-terminal GST; dsDNA, one strand shown
T3 sequence: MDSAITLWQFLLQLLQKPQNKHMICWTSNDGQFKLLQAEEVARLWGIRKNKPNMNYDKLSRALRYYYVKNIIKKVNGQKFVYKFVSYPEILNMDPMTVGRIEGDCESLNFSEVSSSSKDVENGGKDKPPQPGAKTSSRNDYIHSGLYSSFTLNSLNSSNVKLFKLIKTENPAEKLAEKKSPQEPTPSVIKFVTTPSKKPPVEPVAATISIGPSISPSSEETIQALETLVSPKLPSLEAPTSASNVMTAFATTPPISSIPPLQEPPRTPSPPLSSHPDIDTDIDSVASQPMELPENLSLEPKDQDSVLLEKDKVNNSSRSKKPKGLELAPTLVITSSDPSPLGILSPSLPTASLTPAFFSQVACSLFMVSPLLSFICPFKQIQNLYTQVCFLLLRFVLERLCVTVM
How it was run: as §1

ETV2 = molecular target: T4, ETV2 (Homo sapiens, UniProt O00321 1-342); conditions: protein: recombinant; tags: N-terminal GST; dsDNA, one strand shown
T4 sequence: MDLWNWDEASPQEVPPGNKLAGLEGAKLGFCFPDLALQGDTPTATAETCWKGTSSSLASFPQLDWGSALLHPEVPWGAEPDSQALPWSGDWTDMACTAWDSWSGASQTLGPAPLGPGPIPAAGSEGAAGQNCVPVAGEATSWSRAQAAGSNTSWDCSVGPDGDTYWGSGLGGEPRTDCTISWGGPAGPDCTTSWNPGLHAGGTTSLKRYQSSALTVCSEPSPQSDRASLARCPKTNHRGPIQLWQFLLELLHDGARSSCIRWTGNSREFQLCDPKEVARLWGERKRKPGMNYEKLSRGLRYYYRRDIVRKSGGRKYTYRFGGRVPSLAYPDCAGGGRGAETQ
How it was run: as §1

ELF3 = molecular target: T5, ELF3 (Homo sapiens, UniProt P78545 1-371); conditions: protein: recombinant; tags: N-terminal GST; dsDNA, one strand shown
T5 sequence: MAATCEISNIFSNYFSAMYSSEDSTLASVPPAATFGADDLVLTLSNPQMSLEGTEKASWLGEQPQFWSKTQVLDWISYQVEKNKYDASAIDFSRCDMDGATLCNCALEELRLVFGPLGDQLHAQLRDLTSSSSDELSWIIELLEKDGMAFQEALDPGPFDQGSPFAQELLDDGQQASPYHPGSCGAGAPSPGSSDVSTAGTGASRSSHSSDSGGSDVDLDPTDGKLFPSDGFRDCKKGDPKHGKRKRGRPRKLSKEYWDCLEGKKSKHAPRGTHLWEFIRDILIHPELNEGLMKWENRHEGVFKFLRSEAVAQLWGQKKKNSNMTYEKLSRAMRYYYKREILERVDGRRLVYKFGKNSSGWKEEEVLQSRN
How it was run: as §1

CRX = CRX (Homo sapiens, UniProt O43186 1-299); conditions: protein: recombinant; tags: N-terminal GST; dsDNA, one strand shown
CRX, sequence (O43186 whole entry): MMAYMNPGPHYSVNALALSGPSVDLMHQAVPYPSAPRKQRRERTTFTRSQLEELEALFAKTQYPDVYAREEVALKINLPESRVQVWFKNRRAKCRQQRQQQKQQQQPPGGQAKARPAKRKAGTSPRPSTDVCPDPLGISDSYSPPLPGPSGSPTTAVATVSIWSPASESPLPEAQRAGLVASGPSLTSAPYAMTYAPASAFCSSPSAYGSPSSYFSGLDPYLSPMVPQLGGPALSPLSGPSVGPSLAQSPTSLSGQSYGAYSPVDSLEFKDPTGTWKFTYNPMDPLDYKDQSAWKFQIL
How it was run: as §1

ETV1 = ETV1 (Homo sapiens, UniProt P50549 1-477); conditions: protein: recombinant; tags: N-terminal GST; dsDNA, one strand shown
ETV1, sequence (P50549 whole entry): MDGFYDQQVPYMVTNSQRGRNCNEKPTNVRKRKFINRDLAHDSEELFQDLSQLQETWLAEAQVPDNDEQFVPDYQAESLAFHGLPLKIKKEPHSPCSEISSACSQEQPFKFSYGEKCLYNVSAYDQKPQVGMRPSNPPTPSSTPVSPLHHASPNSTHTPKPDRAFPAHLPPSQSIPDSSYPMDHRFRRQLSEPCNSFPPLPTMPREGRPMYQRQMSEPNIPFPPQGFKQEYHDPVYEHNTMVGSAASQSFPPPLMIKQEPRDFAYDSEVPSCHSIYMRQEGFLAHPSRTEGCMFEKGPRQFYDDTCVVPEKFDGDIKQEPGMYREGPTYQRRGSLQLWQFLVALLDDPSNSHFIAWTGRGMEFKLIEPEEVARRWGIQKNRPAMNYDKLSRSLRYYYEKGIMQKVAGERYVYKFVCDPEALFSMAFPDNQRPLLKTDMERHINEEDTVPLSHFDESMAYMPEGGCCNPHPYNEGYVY
How it was run: as §1

What does the source list for TACTTG?
binding signal (FEV): 1.22 fold enrichment (6-mer frequency, TF over GST control); binding signal (ETV5): 1.26 fold enrichment (6-mer frequency, TF over GST control); binding signal (HSF1): 1.26 fold enrichment (6-mer frequency, TF over GST control); binding signal (SPIC): 1.35 fold enrichment (6-mer frequency, TF over GST control); binding signal (ELF4): 1.39 fold enrichment (6-mer frequency, TF over GST control); binding signal (ELK4): 1.38 fold enrichment (6-mer frequency, TF over GST control); binding signal (ETV2): 1.46 fold enrichment (6-mer frequency, TF over GST control); binding signal (ELF3): 1.54 fold enrichment (6-mer frequency, TF over GST control); binding signal (CRX): 1.5 fold enrichment (6-mer frequency, TF over GST control); binding signal (ETV1): 1.54 fold enrichment (6-mer frequency, TF over GST control)
